# Experimental data reported in PubChem BioAssay (Tox21).
# Values joined by “and” are separate entries in the source; they are usually repeats but may differ in a detail not shown here. Equal entries are not always repeated. Inconclusive results are not listed. Where a call stands in place of a potency, no number is given. Active and inactive are the calls of the source. The call rests on the fitted dose curve; in most records, active means well fitted curve in the direction sought with a large enough effect in the repeat runs; inconclusive means weak or mixed curves; inactive means no such curve, though single readings can be large; an effect the other way counts as inactive or inconclusive.
# Assays:
# [1] = qHTS assay to test for compound auto fluorescence at 535 nm (green) in HEK293 cells (AID 720680); settings: green autofluorescence 485/535 nm; series mostly up to 91.3 µM
# [2] = qHTS assay to test for compound auto fluorescence at 460 nm (blue) in HEK293 cell free culture (AID 720681); settings: cell-free medium, autofluorescence 405/460 nm (blue); series mostly up to 91.3 µM
# Procedure, shortened: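 Compounds were added to cell-free DMEM with 10% FBS and fluorescence read directly. The blue channel used 405 nm excitation and 460 nm emission, with triamterene as the reference fluorophore.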
# [3] = qHTS assay to test for compound auto fluorescence at 535 nm (green) in HEK293 cell free culture (AID 720682); settings: cell-free medium, green autofluorescence 485/535 nm, active compounds read high; series mostly up to 91.3 µM
# Procedure, shortened: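 Using fluorescein as calibrant, autofluorescence was quantified at 485/535 nm in cell-free DMEM containing 10% FBS after pintool addition of compound or vehicle.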
# [4] = qHTS assay to test for compound auto fluorescence at 590 nm (red) in HEK293 cell free culture (AID 720683); settings: cell-free medium autofluorescence, Ex540/Em590 red; series mostly up to 91.3 µM
# Procedure, shortened: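 Cell-free wells of DMEM with 10% FBS received compound, and intrinsic fluorescence was read at excitation/emission 540/590 nm. Values expressed as equivalence to Rose Bengal sodium.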
# [5] = qHTS assay to test for compound auto fluorescence at 590 nm (red) in HepG2 cell free culture (AID 720684); settings: cell-free medium autofluorescence, red 540/590 nm; series mostly up to 91.3 µM
# Procedure, shortened: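 Compounds are added to culture medium (MEM, 10% FBS) lacking cells, then fluorescence is read at excitation 540 nm, emission 590 nm, with Rose Bengal sodium as the equivalency standard.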
# [6] = qHTS assay to test for compound auto fluorescence at 460 nm (blue) in HepG2 cell free culture (AID 720685); settings: Cell-free culture medium, blue autofluorescence 405/460 nm; series mostly up to 91.3 µM
# Procedure, shortened: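 Compound (23 nL) or DMSO pinned into cell-free MEM with 10% FBS; blue fluorescence read at 405/460 nm excitation/emission, expressed as auto-fluorescence equivalency to triamterene.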
# [7] = qHTS assay to test for compound auto fluorescence at 535 nm (green) in HepG2 cell free culture (AID 720686); settings: Cell-free medium, green autofluorescence 485/535 nm; series mostly up to 91.3 µM
# [8] = qHTS assay to test for compound auto fluorescence at 460 nm (blue) in HepG2 cells (AID 720687); settings: autofluorescence 405/460 nm, 1 h; series mostly up to 91.3 µM
# Procedure, shortened: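 HepG2 cells in MEM with 10% FBS, attached overnight at 37 C, were exposed to compound or DMSO for 1 hr at 37 C, 5% CO2. Blue fluorescence was read at 405/460 nm, with triamterene as reference fluorophore.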
# [9] = qHTS assay to identify small molecule antagonists of the glucocorticoid receptor (GR) signaling pathway - cell viability counter screen (AID 720693); settings: GR-bla HeLa viability, CellTiter-Glo luminescence, 18 h, with 5 nM dexamethasone present; series mostly up to 58.5 µM; further: nearly all actives have a fitted effect of over 55% in size
# [10] = qHTS assay for identifying genotoxic compounds that show differential cytotoxicity against isogenic chicken DT40 cell lines with known DNA damage response pathways - wild type cell line (AID 743012); settings: DT40 wild type chicken cells viability, CellTiter-Glo, 40 h; series mostly up to 68.4 µM; further: nearly all actives have a fitted effect of over 60% in size; further: potency means the concentration at half of the fitted maximal effect
# Procedure, shortened: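 Parental DNA repair-proficient DT40 cells, 300 per well, were pre-incubated ~0.5 h at 37 C/5% CO2, pin-dosed with compounds in DMSO, then incubated 40 h. Viability was read as CellTiter-Glo luminescence after 30 min at room temperature.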
# [11] = qHTS assay for identifying genotoxic compounds that show differential cytotoxicity against isogenic chicken DT40 cell lines with known DNA damage response pathways - Rev3 mutant cell line (AID 743014); settings: chicken DT40 Rev3-/- viability, CellTiter-Glo, 40 h; series mostly up to 68.4 µM; further: nearly all actives have a fitted effect of over 55% in size; further: potency means the concentration at half of the fitted maximal effect
# [12] = qHTS assay to identify small molecule antagonists of the androgen receptor (AR) signaling pathway - cell viability counter screen (AID 743033; further: nearly all actives have a fitted effect of over 45% in size); settings: AR-bla HEK293 viability, CellTiter-Glo luminescence, 16 h; series mostly up to 58.5 µM
# [13] = qHTS assay to identify small molecule antagonists of the androgen receptor (AR) signaling pathway using the MDA cell line - cell viability counter screen (AID 743041; further: nearly all actives have a fitted effect of over 45% in size); settings: MDA-kb2 viability, CellTiter-Fluor, 16 h, cells co-treated with R1881 androgen agonist; series mostly up to 70.3 µM
# Procedure, shortened: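 Same-well cytotoxicity was assessed by CellTiter-Fluor in MDA-kb2 AR-luc cells after 16 h of compound treatment under R1881 agonism.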
# [14] = qHTS assay to identify small molecule antagonists of the thyroid receptor (TR) signaling pathway - cell viability counter screen (AID 743064); settings: GH3.TRE-Luc viability, CellTiter-Fluor, 24 h; series mostly up to 70.3 µM; further: nearly all actives have a fitted effect of over 50% in size; further: potency means the concentration at half of the fitted maximal effect
# Procedure, shortened: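 Counter screen for cytotoxicity: compound plus T3 (1 nM final) on GH3.TRE-Luc cells, 23.5 h at 37 °C, then fluorescence viability readout with CellTiter-Fluor.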
# [15] = qHTS assay for identifying genotoxic compounds that show differential cytotoxicity against isogenic chicken DT40 cell lines with known DNA damage response pathways - Rad54/Ku70 mutant cell line (AID 743015); settings: DT40 Rad54/Ku70 mutant viability, CellTiter-Glo, 40 h; series mostly up to 66.8 µM; further: nearly all actives have a fitted effect of over 60% in size; further: potency means the concentration at half of the fitted maximal effect
Structure (SMILES),outcome [1],Potency [2],outcome [3],outcome [4],outcome [5],Potency [6],outcome [7],Potency [8],Potency [9],Potency [10],Potency [11],Potency [12],Potency [13],Potency [14],Potency [15]
CC(COc1ccc(C(C)(C)C)cc1)OS(=O)OCCCl (stereo not drawn),inactive,inactive,inactive,inactive,inactive,inactive,inactive,inactive,inactive,inactive,inactive,inactive,inactive,inactive,
O=C(CCCCCCC(=O)Nc1ccccc1)NO,inactive,inactive,inactive,inactive,inactive,inactive,inactive,inactive,inactive,1.06 µM (active),531 nM (active) and 841 nM (active),,inactive,3.35 µM (active) and 2.11 µM (active),1.5 µM (active)
CC(=O)Oc1ccc(C(=C2CCCCC2)c2ccc(OC(C)=O)cc2)cc1,inactive,inactive,inactive,inactive,inactive,inactive,inactive,inactive,inactive,inactive,,inactive,inactive,,inactive
CC1C2CC(CC2C2CCCC(O)C2)C1(C)C (stereo not drawn),inactive,inactive,inactive,inactive,inactive,inactive,inactive,inactive,inactive,,24.3 µM (active),,inactive,inactive,
